These results are taken from PubChem BioAssay.

Assay [1] relates to PRMT1 (protein arginine N-methyltransferase 1). Briefly: PRMT1 binders on small-molecule microarrays, primary screen, biochemical, small-molecule microarray, 635 nm fluorescence (AID 1088).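 Also: binding of Prmt1 protein to compounds spotted on small-molecule microarray slides.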 Conditions: small-molecule microarray binding, higher = more signal.
Assay [2] can be described thus: yeast growth modulation, basal conditions, primary screen, YJM789 clinical isolate, OD600, 24 h (AID 1089).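 Also: growth of clinical yeast isolate S. cerevisiae YJM 789 seeded 1000 cells per well; test concentration not given here.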 Conditions: S. cerevisiae YJM789 growth, higher = more signal, called active from +8 up or from −8 down.
A short description of assay [3]: fission yeast growth modulation, primary screen, strain 972, OD600, 24 h, no modulator (AID 1090).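 Also: basal condition with compound alone and no growth modifier present; test concentration not given here.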 Conditions: S. pombe 972 growth, higher = more signal, called active from +8 up or from −8 down.
The nature of assay [4]: S. cerevisiae growth modulation with rapamycin, primary screen, strain BY4716, OD600, 96 h (AID 1091). Also: test concentration not given here. Conditions: higher = more signal, called active from +8 up or from −8 down.
Assay [5] concerns the target Torsin-1A-interacting protein 2 (Homo sapiens) (UniProt Q8NFQ8). In words: LULL1 binders on small-molecule microarray, primary screen, cell lysate, human LULL1 lysate, 635/667 nm fluorescence (AID 1092).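 Also: probe is lysate of COS7 cells overexpressing human LULL1; score merges per-feature 667 nm fluorescence with signal-to-noise.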 Conditions: hLULL1 lysate binding, 635 nm fluorescence, higher = more signal.
A short description of assay [6]: E. coli growth modulation, two-sided OD650, primary screen, E. coli filamentation project, strain DRC41, 24 h (AID 1093).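 Also: MC1000 strain lacking acrAB efflux and sulA so SOS filamentation is blocked; test concentration not given here.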 Conditions: OD650, 24 h, higher = more signal, called active from +8 up or from −8 down.
Assay [7] in a line: small-molecule microarray binders of probe aLefty2, primary screen, biochemical, biotinylated probe, 635/667 nm fluorescence (AID 1094).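 Also: score merges spot fluorescence near 667 nm with spot signal-to-noise ratio.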 Conditions: higher = more signal.
Assay [8] relates to Noggin (protein binding on small-molecule microarray). Briefly: Noggin binders on small-molecule microarray, primary screen, biochemical, 635/667 nm fluorescence (AID 1095).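 Also: score merges 667 nm feature fluorescence with signal to noise over triplicate slides.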 Conditions: 635 nm fluorescence, higher = more signal.
Assay [9] concerns the target Neurogenic locus notch homolog protein 3 (Homo sapiens) (UniProt Q9UM47). In words: NOTCH3 binders on small-molecule microarray, primary screen, biochemical, 635/667 nm fluorescence (AID 1096). Conditions: NOTCH3 binding, 635 nm fluorescence, higher = more signal.
Assay [10] is described as follows: small-molecule microarray binders of probe aEGFR, primary screen, biochemical, biotinylated probe, 635/667 nm fluorescence (AID 1097).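 Also: probe is a biotinylated anti-EGFR antibody binding compounds printed on slides; score combines fluorescence near 667 nm and signal to noise of each spot.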 Conditions: higher = more signal.
In assay [11] the test system is Plasmodium falciparum Sir2 (PF13_0152, Sir2A). In words: pfSir2 binders on small-molecule microarrays, primary screen, biochemical, small-molecule microarray, 635 nm fluorescence (AID 1098).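 Also: score merges spot fluorescence intensity with its signal-to-noise ratio.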 Conditions: small-molecule microarray binding, fluorescence 635 nm; higher = more signal.
Assay [12] in a line: small-molecule microarray binders of probe aDKK1, primary screen, biochemical, biotinylated probe, 635/667 nm fluorescence (AID 1099).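 Also: score merges 667nm spot fluorescence with signal to noise across triplicate slides; reference of the scale not given here.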 Conditions: higher = more signal.
Assay [13] is described as follows: small-molecule microarray binders of probe aCHRDL2, primary screen, biochemical, biotinylated probe, 635/667 nm fluorescence (AID 1100). Conditions: higher = more signal.
Assay [14] is described as follows: splicing luciferase reporter signal modulators, primary screen, spliceosome inhibition project, cell-based, HEK293, splice +/- reporter (AID 1101).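 Also: HEK293 cells carrying a splicing-competent luciferase reporter gene; test concentration not given here.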 Conditions: luminescence, 24 h, higher = more signal, called active from +8 up or from −8 down. (Reporter assays use an easily measured gene product as a stand-in for the process of interest.)
Assay [15] addresses Fibroblast growth factor 10 (Homo sapiens) (UniProt O15520). In words: FGF10 binders on small-molecule microarrays, primary screen, biochemical, small-molecule microarray, 635 nm fluorescence (AID 1102). Conditions: FGF10 binding, fluorescence 635 nm, higher = more signal.
Assay [16] relates to glycogen synthase kinase-3 (GSK3A per assay name; protocol says GSK3B). Briefly: GSK3 binders on small-molecule microarrays, primary screen, biochemical, small-molecule microarray, 635 nm fluorescence, GSK3A (AID 1103). Also: the record names both GSK3A and GSK3B. Conditions: small-molecule microarray binding, fluorescence 635 nm; higher = more signal.
Assay [17] addresses Epidermal growth factor receptor (Homo sapiens) (UniProt P00533). In words: EGFR binders on small-molecule microarrays, primary screen, biochemical, small-molecule microarray, 635 nm fluorescence (AID 1104).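 Also: score merges 667 nm emission intensity with spot signal to noise over triplicate slides.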 Conditions: EGFR binding, higher = more signal.
The target of assay [18] is Follistatin-related protein 3 (Homo sapiens) (UniProt O95633). In words: FSTL3 binders on small-molecule microarrays, primary screen, biochemical, small-molecule microarray, 635 nm fluorescence (AID 1105).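 Also: score merges emission near 667 nm and signal to noise per printed spot across three slides.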 Conditions: FSTL3 binding, higher = more signal.
Sequence of Follistatin-related protein 3 (Homo sapiens) (O95633 whole entry, looked up): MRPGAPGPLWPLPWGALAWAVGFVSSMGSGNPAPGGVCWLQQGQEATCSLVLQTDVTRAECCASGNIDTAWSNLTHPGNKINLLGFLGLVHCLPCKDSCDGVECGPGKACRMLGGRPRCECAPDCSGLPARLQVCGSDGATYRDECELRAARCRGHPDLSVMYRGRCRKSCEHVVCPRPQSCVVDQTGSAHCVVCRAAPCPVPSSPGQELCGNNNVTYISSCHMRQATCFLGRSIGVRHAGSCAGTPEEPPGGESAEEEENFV
For assay [19], the target named is Dickkopf-related protein 1 (Homo sapiens) (UniProt O94907). Briefly: DKK1 binders on small-molecule microarrays, primary screen, biochemical, small-molecule microarray, 635 nm fluorescence scan (AID 1106).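 Also: score merges emission near 667 nm with signal to noise over three replicate slides.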 Conditions: DKK1 binding, higher = more signal.
Sequence of Dickkopf-related protein 1 (Homo sapiens) (O94907 whole entry, looked up): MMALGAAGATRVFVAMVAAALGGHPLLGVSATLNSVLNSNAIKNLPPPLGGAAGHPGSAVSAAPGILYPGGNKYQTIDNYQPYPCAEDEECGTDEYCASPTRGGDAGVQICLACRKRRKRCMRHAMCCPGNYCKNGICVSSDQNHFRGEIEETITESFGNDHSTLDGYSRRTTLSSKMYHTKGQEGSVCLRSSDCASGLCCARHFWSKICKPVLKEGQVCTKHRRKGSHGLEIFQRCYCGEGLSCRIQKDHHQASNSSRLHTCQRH
Assay [20] relates to Inhibin beta A chain (activin A). In words: INHBA (activin A) binders on microarrays, primary screen, biochemical, small-molecule microarray, 635 nm fluorescence scan (AID 1107).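 Also: mouse activin A protein probed at 4.33 µg/mL on printed slides; score merges bound-protein fluorescence near 667 nm with spot signal-to-noise.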 Conditions: small-molecule microarray binding, higher = more signal.

Activity calls are given as the source filed them.

Sequence of Fibroblast growth factor 10 (Homo sapiens) (O15520 whole entry, looked up): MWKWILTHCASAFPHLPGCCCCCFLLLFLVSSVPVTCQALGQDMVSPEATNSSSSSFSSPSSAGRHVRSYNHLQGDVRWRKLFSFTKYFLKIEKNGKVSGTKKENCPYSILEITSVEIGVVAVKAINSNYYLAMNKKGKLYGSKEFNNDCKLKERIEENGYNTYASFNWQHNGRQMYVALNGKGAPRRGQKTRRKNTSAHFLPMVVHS
Sequence of Epidermal growth factor receptor (Homo sapiens) (P00533 whole entry, looked up): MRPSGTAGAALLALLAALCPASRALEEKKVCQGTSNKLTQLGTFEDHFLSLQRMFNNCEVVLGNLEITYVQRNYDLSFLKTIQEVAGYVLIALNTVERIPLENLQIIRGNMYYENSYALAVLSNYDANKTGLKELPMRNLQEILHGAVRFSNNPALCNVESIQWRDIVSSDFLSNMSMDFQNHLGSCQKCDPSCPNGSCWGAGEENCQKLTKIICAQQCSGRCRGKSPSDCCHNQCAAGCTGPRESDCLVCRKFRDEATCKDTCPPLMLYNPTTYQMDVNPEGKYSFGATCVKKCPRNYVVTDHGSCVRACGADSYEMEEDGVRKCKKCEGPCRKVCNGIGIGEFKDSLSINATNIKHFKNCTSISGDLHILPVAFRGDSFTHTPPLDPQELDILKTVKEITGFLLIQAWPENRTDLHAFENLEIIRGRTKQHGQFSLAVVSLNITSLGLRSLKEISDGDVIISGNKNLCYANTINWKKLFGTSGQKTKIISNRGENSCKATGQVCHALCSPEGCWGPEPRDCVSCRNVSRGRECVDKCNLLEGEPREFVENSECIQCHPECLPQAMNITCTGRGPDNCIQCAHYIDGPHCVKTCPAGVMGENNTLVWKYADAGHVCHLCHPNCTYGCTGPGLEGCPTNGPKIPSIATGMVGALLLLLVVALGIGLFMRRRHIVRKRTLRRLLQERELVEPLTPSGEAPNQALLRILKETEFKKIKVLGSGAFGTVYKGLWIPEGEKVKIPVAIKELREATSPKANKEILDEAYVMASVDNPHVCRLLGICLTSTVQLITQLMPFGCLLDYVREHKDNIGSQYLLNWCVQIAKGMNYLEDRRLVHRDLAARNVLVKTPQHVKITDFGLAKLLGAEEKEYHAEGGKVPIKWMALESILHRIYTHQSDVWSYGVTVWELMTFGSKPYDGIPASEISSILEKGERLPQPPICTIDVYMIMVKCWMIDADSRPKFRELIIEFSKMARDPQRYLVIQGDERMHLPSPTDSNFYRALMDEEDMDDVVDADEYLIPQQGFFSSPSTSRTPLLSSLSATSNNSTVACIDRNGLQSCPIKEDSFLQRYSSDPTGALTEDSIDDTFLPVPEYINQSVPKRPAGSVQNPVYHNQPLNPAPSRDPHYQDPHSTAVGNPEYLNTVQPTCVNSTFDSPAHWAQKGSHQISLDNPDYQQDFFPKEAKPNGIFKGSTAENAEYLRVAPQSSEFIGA
Sequence of Neurogenic locus notch homolog protein 3 (Homo sapiens) (Q9UM47 whole entry, looked up): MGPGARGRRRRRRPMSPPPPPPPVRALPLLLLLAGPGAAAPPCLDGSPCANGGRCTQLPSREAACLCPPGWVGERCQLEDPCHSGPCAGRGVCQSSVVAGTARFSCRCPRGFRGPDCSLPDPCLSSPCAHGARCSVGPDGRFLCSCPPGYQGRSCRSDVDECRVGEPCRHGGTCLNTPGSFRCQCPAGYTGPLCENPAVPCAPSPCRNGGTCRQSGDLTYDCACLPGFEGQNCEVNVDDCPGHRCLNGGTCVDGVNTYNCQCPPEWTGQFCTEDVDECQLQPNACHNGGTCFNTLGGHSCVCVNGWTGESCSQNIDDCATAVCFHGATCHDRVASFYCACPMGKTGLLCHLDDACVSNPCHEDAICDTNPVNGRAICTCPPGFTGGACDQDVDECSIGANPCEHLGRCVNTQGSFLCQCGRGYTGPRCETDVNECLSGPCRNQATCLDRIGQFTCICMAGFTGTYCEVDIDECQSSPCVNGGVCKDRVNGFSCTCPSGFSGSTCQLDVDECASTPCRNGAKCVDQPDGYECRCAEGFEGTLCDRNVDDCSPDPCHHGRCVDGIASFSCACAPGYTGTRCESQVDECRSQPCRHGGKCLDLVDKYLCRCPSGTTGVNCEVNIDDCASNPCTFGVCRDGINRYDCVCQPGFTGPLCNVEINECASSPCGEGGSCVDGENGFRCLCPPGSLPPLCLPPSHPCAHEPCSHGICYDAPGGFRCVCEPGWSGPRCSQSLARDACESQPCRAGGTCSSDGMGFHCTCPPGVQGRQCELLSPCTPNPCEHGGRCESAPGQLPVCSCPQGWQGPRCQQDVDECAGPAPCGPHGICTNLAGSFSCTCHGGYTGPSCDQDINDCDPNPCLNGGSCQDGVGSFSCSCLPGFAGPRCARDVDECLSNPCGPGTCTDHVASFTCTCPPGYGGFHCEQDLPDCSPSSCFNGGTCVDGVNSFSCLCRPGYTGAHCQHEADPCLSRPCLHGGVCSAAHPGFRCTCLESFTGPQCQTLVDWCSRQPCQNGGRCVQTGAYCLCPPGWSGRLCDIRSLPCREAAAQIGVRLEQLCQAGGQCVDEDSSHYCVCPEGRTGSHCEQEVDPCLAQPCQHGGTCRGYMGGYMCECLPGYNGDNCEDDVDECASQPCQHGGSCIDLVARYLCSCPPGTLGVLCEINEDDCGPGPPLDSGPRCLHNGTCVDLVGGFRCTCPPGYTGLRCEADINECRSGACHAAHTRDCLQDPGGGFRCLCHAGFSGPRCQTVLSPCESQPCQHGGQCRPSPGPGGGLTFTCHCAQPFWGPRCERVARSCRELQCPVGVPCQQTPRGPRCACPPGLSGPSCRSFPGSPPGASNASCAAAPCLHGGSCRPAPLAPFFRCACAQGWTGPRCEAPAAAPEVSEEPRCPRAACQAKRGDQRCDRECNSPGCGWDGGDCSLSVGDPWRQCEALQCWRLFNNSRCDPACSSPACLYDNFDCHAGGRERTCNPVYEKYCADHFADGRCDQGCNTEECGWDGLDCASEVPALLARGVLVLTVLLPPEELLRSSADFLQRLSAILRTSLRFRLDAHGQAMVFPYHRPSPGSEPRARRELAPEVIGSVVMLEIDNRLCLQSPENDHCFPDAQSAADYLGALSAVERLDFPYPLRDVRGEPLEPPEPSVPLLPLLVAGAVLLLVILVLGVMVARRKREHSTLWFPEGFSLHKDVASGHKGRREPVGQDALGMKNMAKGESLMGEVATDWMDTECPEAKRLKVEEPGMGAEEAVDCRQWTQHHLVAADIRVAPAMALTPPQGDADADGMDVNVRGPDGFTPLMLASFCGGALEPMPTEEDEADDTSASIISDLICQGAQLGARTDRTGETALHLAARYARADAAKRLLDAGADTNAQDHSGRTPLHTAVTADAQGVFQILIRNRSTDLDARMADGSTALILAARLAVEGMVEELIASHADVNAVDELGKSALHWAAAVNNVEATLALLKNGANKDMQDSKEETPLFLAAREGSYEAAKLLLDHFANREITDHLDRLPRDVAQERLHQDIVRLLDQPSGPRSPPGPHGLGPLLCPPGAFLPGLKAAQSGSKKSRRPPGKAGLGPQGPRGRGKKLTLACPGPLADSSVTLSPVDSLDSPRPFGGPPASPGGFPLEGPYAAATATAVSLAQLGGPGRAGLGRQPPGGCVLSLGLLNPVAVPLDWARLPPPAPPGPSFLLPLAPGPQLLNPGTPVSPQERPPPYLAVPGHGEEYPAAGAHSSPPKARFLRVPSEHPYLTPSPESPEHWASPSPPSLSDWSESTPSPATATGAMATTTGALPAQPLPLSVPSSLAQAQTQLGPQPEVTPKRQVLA
Sequence of Torsin-1A-interacting protein 2 (Homo sapiens) (Q8NFQ8 whole entry, looked up): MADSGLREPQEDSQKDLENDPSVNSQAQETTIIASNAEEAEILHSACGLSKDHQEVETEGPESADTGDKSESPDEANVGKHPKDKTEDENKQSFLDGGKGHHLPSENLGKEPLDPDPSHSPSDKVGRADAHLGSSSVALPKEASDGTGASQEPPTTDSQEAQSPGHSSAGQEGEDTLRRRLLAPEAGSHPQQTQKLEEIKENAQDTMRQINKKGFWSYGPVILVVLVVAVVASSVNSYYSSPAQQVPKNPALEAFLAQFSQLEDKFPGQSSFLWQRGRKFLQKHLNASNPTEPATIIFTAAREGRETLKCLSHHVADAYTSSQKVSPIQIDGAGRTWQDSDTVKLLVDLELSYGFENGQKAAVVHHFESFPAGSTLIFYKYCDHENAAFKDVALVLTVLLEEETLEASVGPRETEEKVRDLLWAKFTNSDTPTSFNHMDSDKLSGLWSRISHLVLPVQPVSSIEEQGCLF

For `O=C1C[C@@H](O)[C@@H](O)[C@@H]2[C@@H]3C(=O)N(C[C@@H]4CCCO4)C(=O)[C@@H]3CC[C@@H]12`, the composite z-score in assay [1] was 0.282; in [5], 1.17; in assay [7] it was -0.0708; in [8], 0.658; in assay [9] it was 0.472; in assay [10], 0.091. The composite z-score is 0.495 in assay [11]; -0.185 in assay [12]; -0.7 in assay [13]; 0.612 in [15]; 0.718 in [16]; 0.573 in assay [17]. In addition, the composite z-score in assay [18] is 0.761; in assay [19], 0.823; in assay [20], -0.0076. For the same molecule, the z-score was -0.217 (inactive) in assay [2]; -0.519 (inactive) in assay [3]; -0.404 (inactive) in assay [4]; 0.48 (inactive) in [6]; -0.0639 (inactive) in [14].
On to `CC(=O)OC[C@H]1OC(ON=CC[C@@H]2C=C[C@H](OC(C)=O)[C@@H](COC(C)=O)O2)[C@H](OC(C)=O)[C@@H](OC(C)=O)[C@@H]1OC(C)=O` (stereo not given in full), for which the composite z-score in [1] stood at 1.4; in [5], 0.828; in [7], 0.106; in assay [8], 0.612; in assay [9], 0.448; in assay [10], 0.145. Besides, the composite z-score in [11] is 0.119; in [12], -0.0393; in [13], 0.265; in assay [15] it was 0.384; in assay [16] it was 0.0032; in assay [17], 0.261. Moreover, the composite z-score in [18] was -0.368; in [19], -0.416; in assay [20], -2.75. The z-score is -0.763 (inactive) in [2]; 0.17 (inactive) in assay [3]; -0.64 (inactive) in [4]; -0.16 (inactive) in assay [6]; 0.632 (inactive) in assay [14].
For `CC(C)CON=C1[C@H]2CCn3c(=O)n(Cc4cc5c(cc4Cl)OCO5)c(=O)n3[C@H]2[C@H](O)[C@@H]2O[C@H]12`, the composite z-score in assay [1] was -0.149; in assay [5], 0.299; in [7] it was -0.0936; in assay [8], 0.607; in [9], 0.573; in assay [10], -0.0139. The composite z-score in assay [11] was 0.241; in assay [12], -0.304; in assay [13] it was -0.641; in assay [15], 0.533; in assay [16] it was 0.589; in [17] it was 0.483. Moreover, the composite z-score in [18] was 0.554; in [19], 0.484; in [20], 0.233. Also, the z-score is 0.534 (inactive) in assay [2]; -0.129 (inactive) in [3]; 0.296 (inactive) in [4]; 0.0007 (inactive) in assay [6]; -0.756 (inactive) in [14].
As for `CC(C)=CCCC(C)=CCON=C1C[C@@H](O)[C@@H](O)[C@@H]2[C@@H]3C(=O)N(C4CCCCC4)C(=O)[C@@H]3CC[C@@H]12`, the composite z-score in assay [1] is 0.614; in assay [5] it was -0.687; in [7] it was -0.15; in assay [8], 0.615; in assay [9], -0.407; in assay [10], -0.0956. Also, the composite z-score in assay [11] is 0.511; in assay [12] it was -0.355; in assay [13], -0.858; in assay [15], 0.368; in assay [16] it was -0.345; in assay [17], 0.859. Further, the results for the composite z-score in assay [18], in assay [19] and in assay [20] were 0.502, 0.996 and 1.04, respectively. Besides, the z-score in [2] was -0.671 (inactive); in assay [3] it was -2.8 (inactive); in assay [4] it was -0.513 (inactive); in [6], -0.257 (inactive); in assay [14], 0.956 (inactive).
`COC(=O)CC=C[C@@H](C)[C@H](OCc1cccc(-c2ccccc2)c1)C1CCCCC1`: the composite z-score was -0.526 in assay [1]; -0.311 in [5]; -0.321 in assay [7]; -0.274 in assay [8]; -0.395 in assay [9]; -0.27 in assay [10]. Besides, the composite z-score in assay [11] is -0.632; in assay [12], -0.416; in assay [13] it was -0.223; in assay [15] it was -0.127; in assay [16], -1.21; in assay [17], 0.371. Further, the results for the composite z-score in assay [18], in assay [19] and in assay [20] were 0.736, 0.352 and 1.97, respectively. The z-score in [2] was 1.44 (inactive); in [3] it was -0.915 (inactive); in [4], 1.45 (inactive); in assay [6] it was 0.109 (inactive); in assay [14] it was -0.102 (inactive).
